Results on 35 compounds are retold here after PubChem BioAssay (NCATS).

The structures appear in SMILES notation. Records with an inconclusive call do not appear. Unmarked numbers belong to inactive results. Active and inactive are the calls of the source. The call rests on the fitted dose curve; in most records, active means well fitted inhibition curve with a large enough effect; inconclusive means small, poorly fitted or top-dose-only effect; inactive means no such curve, though single readings can be large or run the other way. Where a SMILES comes first, the peptide text is derived from it. [ ]: non-standard residue; d: D form. Hyp = O=C(O)[CH]1C[CH](O)CN1; Phe(ol) = N[CH](CO)Cc1ccccc1; Iva = CC[C](C)(N)C(=O)O; Aib = CC(C)(N)C(=O)O

The test system of test [1] is Zika virus NS2B-NS3 protease (unlinked complex). The test can be described thus: Primary screen GU Rhodamine qHTS for Zika virus inhibitors: Unlinked NS2B-NS3 protease assay (AID 1347159). Further: nearly all actives have a fitted effect of over 60% in size. Summed up:
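A qHTS format was used, with compound concentrations ranging up to 114 microM. Each compound was preincubated with 25 nM NS2B-NS3 protease, and the substrate was then added at 1.5 microM. Curves were fitted with a 4-parameter Hill model.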
In general terms: In qHTS, concentration-response curves come from the screen itself.

Test [2] concerns Zika virus NS2B-NS3 protease (linked construct). Description: Primary screen NINDS Rhodamine qHTS for Zika virus inhibitors (AID 1347160). Further: nearly all actives have a fitted effect of over 55% in size. The method, boiled down:
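Kinetic fluorescence (Ex 480 nm, Em 540 nm) over 15 min with 1.5 microM Rhodamine110 peptide and 25 nM linked protease.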
On the % scale 0 is the no-effect control and ±100 the full control effect; potency means the concentration at half of the fitted maximal effect.

Consider `CC1(C)SCCN(S(=O)(=O)c2ccc(Oc3ccncc3)cc2)[C@H]1C(=O)NO`, for which the Potency result in test [1] and in test [2] was “inactive” throughout.

Consider `C1=C/COCc2cc(ccc2OCCN2CCCC2)Nc2nccc(n2)-c2cccc(c2)COC/1`, for which the Potency entry in test [1] and in test [2] was “inactive” each time.

For the compound `C=C1C(=O)O[C@@H]2[C@H]1CC(=O)[C@H](C)[C@@](O)(C(=O)/C=C/C)[C@H]2OC(=O)C(C)CC` (stereo not given in full), the Potency entry in test [1] and in test [2] was “inactive” throughout.

On to `CC1(C)Oc2ncnc(N)c2N=C1c1ccc(C23CCC(CC(=O)O)(CC2)CC3)cc1`, for which the Potency in test [1] was 50.1 µM (active). The Potency result in test [2] is “inactive”.

For `CCc1cc2c(cc1CC)CC(NCC(O)c1ccc(O)c3[nH]c(=O)ccc13)C2` (stereo not given), the Potency result in test [1] and in test [2] was “inactive” throughout.

Turning to `Cn1ncc2cc(-c3cnc(N)c(Cl)c3N3CCC4(CCNC4=O)CC3)ccc21`, the Potency result in test [1] and in test [2] was “inactive” each time.

On to `Cc1cc(-c2cc(OC(=O)c3ccccc3)ccc2Cl)cc2nnc(Nc3ccc(OCCN4CCCC4)cc3)nc12`, for which the Potency result in test [1] and in test [2] was “inactive” throughout.

`C[C@H](Oc1cc(-n2cnc3ccc(CN4CCN(C)CC4)cc32)sc1C(N)=O)c1ccccc1C(F)(F)F`: the Potency result in test [1] and in test [2] was “inactive” each time.

Consider `C[C@@H](NC(=O)C(=O)c1c[nH]c2ccc([N+](=O)[O-])cc12)c1ccccc1`, for which the Potency entry in test [1] and in test [2] was “inactive” each time.

On to `CC(=O)NCc1cccc(OC[C@@H](O)CNCCc2ccc(NS(=O)(=O)c3ccccc3)cc2)c1`, for which the Potency entry in test [1] and in test [2] was “inactive” throughout.

Consider `C=C1/C(=C/C=C2\CCC[C@]3(C)[C@@H]([C@H](C)CC[C@@H](O)C(C)(C)O)CC[C@@H]23)C[C@@H](O)C[C@@H]1O`, for which the Potency entry in test [1] and in test [2] was “inactive” throughout.

For `Cc1nc2ccc(CN(C)c3ccc(C(=O)NC(CCC(=O)O)C(=O)O)s3)cc2c(=O)[nH]1` (stereo not given), the Potency entry in test [1] and in test [2] was “inactive” in each case.

Take `C=C1C(=O)O[C@@H]2C[C@@]3(C)C[C@@H](O)C[C@H](C)C3=C[C@H]12`: the Potency entry in test [1] and in test [2] was “inactive” throughout.

Consider `Cc1ccc(N2CCN(CCC3NC(=O)c4ccccc43)CC2)cc1C` (stereo not given), for which the Potency result in test [1] and in test [2] was “inactive” in each case.

On to `CCc1cc(C(N)=O)ccc1-n1nc(C(C)C)c2c(-n3cnc(-c4cnn(C)c4)c3)ccnc21`, for which the Potency entry in test [1] and in test [2] was “inactive” throughout.

Regarding `CCOC(=O)c1csc(Nc2ccc(Cl)cc2)n1`, the Potency result in test [1] and in test [2] was “inactive” in each case.

Take `N#CSc1cc(SC#N)c(N)nc1N`: the Potency result in test [1] and in test [2] was “inactive” in each case.

Consider `O=C(Nc1ccc(Cl)cc1)c1ccccc1NCc1ccncc1`, for which the Potency entry in test [1] and in test [2] was “inactive” in each case.

As to `Cc1cc(NC(=O)NCCN2CCC(O)(Cc3ccccc3)CC2)c2ccccc2n1`, the Potency result in test [1] and in test [2] was “inactive” each time.

Turning to `CC(=O)O[C@@H]1C[C@@]23C[C@@]24CC[C@H](O[C@@H]2OC[C@H](O)[C@H](O)[C@H]2O)C(C)(C)[C@@H]4CC[C@H]3[C@]2(C)[C@@H](O)C34O[C@H](C[C@@H](C)[C@@H]3[C@@]12C)[C@@H](C(C)(C)O)O4`, the Potency entry in test [1] and in test [2] was “inactive” in each case.

As to `O=C(c1ccc(OC(F)F)c(C#Cc2ccccn2)c1)N1Cc2cccnc2C1`, the Potency entry in test [1] and in test [2] was “inactive” each time.

With `CC(=O)O[C@@H]1C[C@@]2(C)C(CC[C@]3(C)C2CC=C2C4CC(C)(C)CC[C@]4(C(=O)O)CC[C@]23C)C(C)(C)[C@H]1O` (stereo not given in full), the values for the Potency in test [1] and in test [2] were 7.08 µM (active) and 11.2 µM (active), respectively.

On to `CC1=CC2/C=C(\C)CCC(O)C/C=C/C(=O)OC23C(=O)NC(CC(C)C)C3C1C` (stereo not given), for which the Potency result in test [1] and in test [2] was “inactive” each time.

As to `CCCCc1c(-c2ccc(OC)cc2)[nH]c2nccnc12`, the Potency entry in test [1] and in test [2] was “inactive” each time.

For `COC1CC/C=C(\C)C(=O)Nc2cc(O)cc(c2)CC(C)CC(OC)C(O)C(C)/C=C(\C)C1OC(N)=O` (stereo not given), the Potency entry in test [1] and in test [2] was “inactive” in each case.

With `CCn1nc(C2CCN(C(=O)CCO)CC2)nc1-c1cnc(N)c(-c2nnc(C(C)(C)C)o2)n1`, the Potency entry in test [1] and in test [2] was “inactive” each time.

Consider `CCC(C)C(=O)OC1C(C)C2(O)C(C=C(CO)CC3(O)C(=O)C(C)=CC32)C2C(C)(C)C12OC(=O)C(C)C` (stereo not given), for which the Potency result in test [1] and in test [2] was “inactive” in each case.

As for `CN(C)C(CCOc1cccc2ccccc12)c1ccccc1` (stereo not given), the Potency result in test [1] and in test [2] was “inactive” in each case.

In the case of `COC1CC(=O)C23C(=O)NC(CC(C)C)C2C(C)C(C)=CC3/C=C(\C)CCCC1O` (stereo not given), the Potency result in test [1] and in test [2] was “inactive” throughout.

For `CN(CC1COCCO1)S(=O)(=O)Nc1ccc2ccc3ncc(-c4cnn(C)c4)cc3c(=O)c2c1` (stereo not given), the Potency entry in test [1] and in test [2] was “inactive” throughout.

For the compound `CC(=O)O[C@@H]1CC[C@@]2(C)[C@H](CC[C@@H]3[C@@H]2C[C@H](OC(C)=O)[C@]2(C)[C@@H](C(C)=O)CC[C@@H]32)C1`, the Potency entry in test [1] and in test [2] was “inactive” each time.

Consider `CCC(C)(NC(=O)C(CCC(N)=O)NC(=O)C1CC(O)CN1C(=O)C(C)(C)NC(=O)C(C)(C)NC(=O)C(CC(C)C)NC(=O)CNC(=O)C(NC(=O)C(C)(C)NC(=O)C(C)(C)NC(=O)C(C)(C)NC(=O)C(Cc1ccccc1)NC(C)=O)C(C)C)C(=O)N1CC(O)CC1C(=O)NC(C)(C)C(=O)NC(CO)Cc1ccccc1` (stereo not given) (Ac-F[Aib][Aib][Aib]VGL[Aib][Aib][Hyp]Q[Iva][Hyp][Aib][Phe(ol)]; configuration not given here), for which the activity change, negative = inhibition in test [1] is 8.8% [at 19.1 µM]. Further, in test [2], the outcome is “inactive [at 10.7 µM]”.

For `COc1cc(NC(=O)c2cccc(-n3cc(NC(=O)Nc4cccc(C)c4)cn3)c2)cc(OC)c1OC`, the Potency entry in test [1] and in test [2] was “inactive” in each case.

With `Cc1nc(C#Cc2ccnc(Cl)c2)c(C)n1-c1ccc(F)cc1`, the Potency entry in test [1] and in test [2] was “inactive” each time.

Take `Fc1ccc2[nH]ccc2c1-c1nc(N2CCOCC2)c2sc(CN3CCN(CC4CC4)CC3)cc2n1`: the Potency entry in test [1] and in test [2] was “inactive” throughout.
